In test [1] the target is Lysosomal acid glucosylceramidase (Homo sapiens) (UniProt P04062). Nature of the test: Glucocerebrosidase-p2 (AID 348; in the data active means potency below about 10 µM; further: potency means the concentration at half of the fitted maximal effect). Conditions: purified GBA, blue fluorogenic substrate, 40 min. The gist of the method:
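Compounds titrated from 0.6 nM upwards against 0.2 nM enzyme in pH 5.9 citric acid/KH2PO4, taurocholate, tween-20; blue fluorogenic substrate 80 uM, 40 min room temperature, stopped and read Ex 365/Em 440 for AC50.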

The nature of test [2]: NFAT Signaling Pathway (AID 444; active means well fitted curve in either direction with a large enough effect, not every such curve was filed as active;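 further: carbachol stimulus at about its EC50 of 1 µM final; on the % scale 0 is the no-effect control and ±100 the full control effect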). Conditions: Jurkat NFAT-bla M1, carbachol, beta-lactamase ratio, 5 h; at 7.69 µM (top of the series) unless noted. The gist of the method:
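Jurkat cells with NFAT-driven β-lactamase reporter and co-expressed M1 receptor, stimulated with carbachol (final 1 uM, ~EC50), compound titration, 5 h at 37 °C. CCF4 loaded 1 h at RT; 460/530 nm ratio gave %activity and AC50.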

Test [3] can be described thus: Stat Signaling Pathway (AID 446; active means well fitted curve in either direction with a large enough effect, not every such curve was filed as active;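 further: ME-180 cervical cancer cells given 40 pM IL-6 alongside compound; SIE-controlled beta-lactamase reporter measured as 460/530 nm FRET emission ratio; on the % scale 0 is the no-effect control and ±100 the full control effect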). To be noted: ME-180 SIE beta-lactamase reporter, IL-6 stimulated, 5 h; at 7.69 µM (top of the series) unless noted. The gist of the method: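 ME-180 SIE-bla cells; overnight plating; cpd + IL-6 40 pM, 5 h, 37 C; LiveBLAzer 2.5 h RT; 460/530 nm emission ratio. Normalized to 300 pM IL-6 and 125 nM JAK inhibitor controls.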
Test [4] addresses Glucocorticoid receptor (Homo sapiens) (UniProt P04150). Nature of the test: GR-GFP Redistribution (AID 450;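 active means compounds whose dose series gives a full or clear partial fitted curve of increased nuclear translocation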; further: potency means the concentration at half of the fitted maximal effect). To be noted: U2OS GR-GFP nuclear translocation, laser cytometry, 2 h.
Test [5] shares this target. Nature of the test: GR-EFC Redistribution (AID 451; calls by dose curve; further: potency means the concentration at half of the fitted maximal effect). To be noted: CHO-K1 GR-EFC translocation, beta-gal luminescence, 2 h. A digest of the protocol:
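CHO-K1 cells expressing nuclear EA and GR-ED fragments of b-gal; compounds titrated up to 46 uM final, 2 h at 37 C. GR nuclear translocation read as complemented b-gal luminescence after 1 h RT detection.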

For test [6], the target named is Mitogen-activated protein kinase 10 (Mus musculus) (UniProt Q61831). Nature of the test: JNK3 AlphaScreen Assay (AID 530; active means well fitted curve in either direction with a large enough effect, not every such curve was filed as active;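 further: kinase came from lysate of stimulated human HepG2 cells; signal reports phosphorylation of biotinylated GST-cJun 1-79 at Ser73 with 10 µM ATP; on the % scale 0 is the no-effect control and ±100 the full control effect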). Conditions: JNK3 lysate, c-Jun phosphorylation; series mostly up to 57.1 µM. A digest of the protocol:
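qHTS format: compounds tested as titrations against IL-1beta/TNF-alpha-activated HepG2 lysate JNK3 with biotin-GST-cJun substrate and 10 uM ATP at room temperature. Loss of anti-phospho-cJun AlphaScreen signal indicates inhibition.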
A general note: Bead proximity is the source of the signal in Alpha formats.

The nature of test [7]: qHTS Assay for Identification of Small Molecule Agonists for Hypoxia Response Element Signaling Pathway (AID 914; active means well fitted activation curve with a large enough effect in the signal ratio, with a control signal flat, not every such curve was filed as active; the % refers to the signal ratio; further: potency means the concentration at half of the fitted maximal effect; on activation: % of control where 0% means no effect). Conditions: ME-180 (cervical carcinoma) HRE-bla reporter, beta-lactamase ratio, CoCl2, 17 h; activation: stronger effect = higher value. The gist of the method: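 Compounds in a titration series were added to ME-180 reporter cells alongside an EC50 level of CoCl2. After 17 hours, beta-lactamase activity was read as the 460nm/530nm emission ratio of CCF4, giving AC50 values.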
(In general: qHTS replaces the single test concentration by a dilution series.)

Test [8] deals with Dual specificity protein kinase CLK4 (Homo sapiens) (UniProt Q9HAZ1). Put plainly: qHTS Assay for Inhibitors of CDC-like Kinase 4 (Kinase-Glo Assay) (AID 1770). Further: on the % scale 0 is the no-effect control and ±100 the full control effect; nearly all actives have a fitted effect of over 65% in size. Conditions: recombinant Clk4, Kinase-Glo ATP depletion luminescence; series mostly up to 66.7 µM. A digest of the protocol:
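Recombinant human Clk4 (25 nM) phosphorylated RS repeat peptide (100 uM) with 1 uM ATP in Tris pH 7.5/MgCl2/EGTA/DTT/Triton buffer for 4.5 h at room temperature. Residual ATP was quantified by Kinase-Glo luciferase luminescence.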

Test [9] shares this target. Put plainly: qHTS Assay for Inhibitors of CDC-like Kinase 4 (ADP-Glo Assay) (AID 1771). Further: on the % scale 0 is the no-effect control and ±100 the full control effect; nearly all actives have a fitted effect of over 70% in size. Conditions: recombinant CLK4, ADP-Glo luminescence; series mostly up to 80 µM. A digest of the protocol: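 Kinase reaction: Clk4 at 25 nM, RS repeat peptide substrate at 100 uM, ATP at 1 uM, 1 hr, room temperature. Product ADP detected as luciferase signal via ADP-Glo.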
Test [10] shares this target. Put plainly: qHTS Assay for Inhibitors of CDC-like Kinase 4 (ADP-FP Assay) (AID 1795). Further: on the % scale 0 is the no-effect control and ±100 the full control effect; nearly all actives have a fitted effect of over 60% in size. Conditions: Transcreener ADP fluorescence polarization; series mostly up to 50 µM. A digest of the protocol: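 Recombinant human Clk4 (6.25 nM) phosphorylated RS repeat peptide (100 uM) with 1 uM ATP in Tris pH 7.5/MgCl2/EGTA/DTT/Triton buffer for one hour. ADP was quantified by Transcreener competitive fluorescence polarization against an ADP calibration curve.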

The target in test [11] is Ubiquitin carboxyl-terminal hydrolase 1 (Homo sapiens) (UniProt O94782). Put plainly: Inhibitors of USP1/UAF1: Pilot qHTS (AID 504865).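 Further: rhodamine fluorescence freed from ubiquitin-rhodamine substrate followed over time; top concentration of the series differs between compounds; on the % scale 0 is the no-effect control and ±100 the full control effect; nearly all actives have a fitted effect of over 35% in size.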 To be noted: purified USP1/UAF1, Ub-rhodamine cleavage fluorescence; series mostly up to 54.9 µM. A digest of the protocol:
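USP1/UAF1 complex (1nM) preincubated with compound 15 min at room temperature, then Ub-Rho substrate (150nM final) added. Fluorescence read kinetically at 480/540 nm, 6 reads every 60 seconds. Buffer: 50mM HEPES pH 7.8, 0.5mM EDTA, 0.1 mg/ml BSA, 1mM TCEP, 0.01% Tween-20.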

Test [12] is described as follows: Primary qHTS for small molecule stabilizers of the endoplasmic reticulum resident proteome: Secreted ER Calcium Modulated Protein (SERCaMP) assay (AID 1508630). Further: on the % scale 0 is the no-effect control and ±100 the full control effect. To be noted: SH-SY5Y GLuc-SERCaMP (Gaussia luciferase released on ER calcium loss) secretion, thapsigargin, luminescence; series mostly up to 38.4 µM. A digest of the protocol:
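GLuc-SERCaMP-expressing SH-SY5Y cells, pretreated 16 h with compound, are challenged with thapsigargin to empty ER calcium stores; after 4 h, coelenterazine is added directly to the medium and luminescence is imaged.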

The target in test [13] is Cytochrome P450 1A2 (Homo sapiens) (UniProt P05177). Put plainly: p450-cyp1a2 (AID 410; calls by dose curve;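 further: -100% = full effect of reference inhibitor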). To be noted: recombinant CYP1A2, luciferin-ME demethylation, luminescence; series mostly up to 57 µM. A digest of the protocol:
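Inhibition was calculated relative to 57 uM furafylline (full inhibition). The reaction used human CYP1A2 at 20nM with Luciferin-ME at its Km, 100uM, driven by an NADPH-regenerating system for 60 min at room temperature.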

Test [14] concerns the target 3',5'-cyclic-AMP phosphodiesterase 4B (Homo sapiens) (UniProt Q07343). Nature of the test: qHTS Assay for Inhibitors of PDE-IV (AID 607; active means well fitted activation curve with a large enough effect in the main read-out, with a control signal flat, not every such curve was filed as active; further: % of control where 0% means no effect). Conditions: HEK293 ACTOne CNG channel cells, membrane potential fluorescence; series mostly up to 22.9 µM. A digest of the protocol: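 ACTOne HEK293 cells carry a modified cAMP-gated CNG channel and express endogenous PDE4; plated 1000 cells/well, compounds up to 22.9 uM final. Membrane-potential dye fluorescence (ex 535/em 590) was read; parental cells received 10 uM forskolin + 100 uM RO 20-1724.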

A number with no mark means an inactive call. Records with an inconclusive call do not appear. The source made the active and inactive calls. Unless noted, the call rests on the fitted dose curve; in most records, active means well fitted curve in the direction sought with a large enough effect; inconclusive means small, poorly fitted or top-dose-only effect, or another doubt; inactive means no such curve, though single readings can be large; an effect the other way counts as inactive or inconclusive.

Chain of Glucocorticoid receptor (Homo sapiens) (P04150 whole entry, looked up): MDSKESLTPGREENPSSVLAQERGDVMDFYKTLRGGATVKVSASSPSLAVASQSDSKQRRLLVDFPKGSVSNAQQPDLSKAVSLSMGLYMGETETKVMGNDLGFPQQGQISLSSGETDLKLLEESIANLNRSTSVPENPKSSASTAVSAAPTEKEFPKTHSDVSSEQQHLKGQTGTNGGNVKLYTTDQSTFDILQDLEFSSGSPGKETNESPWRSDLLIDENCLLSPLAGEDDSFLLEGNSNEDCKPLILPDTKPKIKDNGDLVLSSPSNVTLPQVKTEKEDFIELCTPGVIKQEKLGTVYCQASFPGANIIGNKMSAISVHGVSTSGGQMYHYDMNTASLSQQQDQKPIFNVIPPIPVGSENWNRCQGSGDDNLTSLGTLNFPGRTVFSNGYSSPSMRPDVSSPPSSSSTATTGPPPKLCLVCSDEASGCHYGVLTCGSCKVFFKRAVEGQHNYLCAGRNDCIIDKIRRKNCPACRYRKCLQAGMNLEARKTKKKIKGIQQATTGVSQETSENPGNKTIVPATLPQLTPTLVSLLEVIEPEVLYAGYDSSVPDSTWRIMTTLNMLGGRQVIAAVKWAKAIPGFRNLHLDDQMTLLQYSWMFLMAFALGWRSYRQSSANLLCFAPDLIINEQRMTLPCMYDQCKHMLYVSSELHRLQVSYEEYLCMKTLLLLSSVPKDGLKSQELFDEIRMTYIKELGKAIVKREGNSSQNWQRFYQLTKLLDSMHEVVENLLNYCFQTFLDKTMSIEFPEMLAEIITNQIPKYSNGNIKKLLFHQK
Chain of Dual specificity protein kinase CLK4 (Homo sapiens) (Q9HAZ1 whole entry, looked up): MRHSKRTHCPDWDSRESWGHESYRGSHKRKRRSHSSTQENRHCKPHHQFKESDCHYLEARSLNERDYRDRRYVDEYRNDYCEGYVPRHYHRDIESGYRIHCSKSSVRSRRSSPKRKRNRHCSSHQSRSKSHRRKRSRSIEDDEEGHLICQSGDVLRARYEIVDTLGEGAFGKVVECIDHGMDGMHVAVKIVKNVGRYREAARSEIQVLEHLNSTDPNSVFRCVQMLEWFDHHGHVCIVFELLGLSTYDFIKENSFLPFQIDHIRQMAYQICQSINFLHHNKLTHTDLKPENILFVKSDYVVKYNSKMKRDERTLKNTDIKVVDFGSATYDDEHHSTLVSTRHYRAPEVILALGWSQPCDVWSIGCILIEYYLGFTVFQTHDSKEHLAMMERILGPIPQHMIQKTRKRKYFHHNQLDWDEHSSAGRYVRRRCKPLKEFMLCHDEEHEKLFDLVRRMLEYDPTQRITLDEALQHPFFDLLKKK
Chain of Lysosomal acid glucosylceramidase (Homo sapiens) (P04062 whole entry, looked up): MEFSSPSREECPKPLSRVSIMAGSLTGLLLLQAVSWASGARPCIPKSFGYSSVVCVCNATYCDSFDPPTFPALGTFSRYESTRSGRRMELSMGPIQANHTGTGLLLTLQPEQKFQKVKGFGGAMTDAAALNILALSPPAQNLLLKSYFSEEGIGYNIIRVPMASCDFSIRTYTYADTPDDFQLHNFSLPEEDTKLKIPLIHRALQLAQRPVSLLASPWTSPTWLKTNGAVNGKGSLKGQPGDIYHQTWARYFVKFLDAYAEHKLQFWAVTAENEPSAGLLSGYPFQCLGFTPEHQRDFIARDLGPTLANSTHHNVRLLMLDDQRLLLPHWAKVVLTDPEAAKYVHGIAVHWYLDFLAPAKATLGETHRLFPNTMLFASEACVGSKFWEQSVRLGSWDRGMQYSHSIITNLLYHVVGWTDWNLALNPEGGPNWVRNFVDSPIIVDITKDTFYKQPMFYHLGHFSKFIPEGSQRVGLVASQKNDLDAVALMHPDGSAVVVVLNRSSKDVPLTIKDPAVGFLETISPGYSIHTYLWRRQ
Chain of Ubiquitin carboxyl-terminal hydrolase 1 (Homo sapiens) (O94782 whole entry, looked up): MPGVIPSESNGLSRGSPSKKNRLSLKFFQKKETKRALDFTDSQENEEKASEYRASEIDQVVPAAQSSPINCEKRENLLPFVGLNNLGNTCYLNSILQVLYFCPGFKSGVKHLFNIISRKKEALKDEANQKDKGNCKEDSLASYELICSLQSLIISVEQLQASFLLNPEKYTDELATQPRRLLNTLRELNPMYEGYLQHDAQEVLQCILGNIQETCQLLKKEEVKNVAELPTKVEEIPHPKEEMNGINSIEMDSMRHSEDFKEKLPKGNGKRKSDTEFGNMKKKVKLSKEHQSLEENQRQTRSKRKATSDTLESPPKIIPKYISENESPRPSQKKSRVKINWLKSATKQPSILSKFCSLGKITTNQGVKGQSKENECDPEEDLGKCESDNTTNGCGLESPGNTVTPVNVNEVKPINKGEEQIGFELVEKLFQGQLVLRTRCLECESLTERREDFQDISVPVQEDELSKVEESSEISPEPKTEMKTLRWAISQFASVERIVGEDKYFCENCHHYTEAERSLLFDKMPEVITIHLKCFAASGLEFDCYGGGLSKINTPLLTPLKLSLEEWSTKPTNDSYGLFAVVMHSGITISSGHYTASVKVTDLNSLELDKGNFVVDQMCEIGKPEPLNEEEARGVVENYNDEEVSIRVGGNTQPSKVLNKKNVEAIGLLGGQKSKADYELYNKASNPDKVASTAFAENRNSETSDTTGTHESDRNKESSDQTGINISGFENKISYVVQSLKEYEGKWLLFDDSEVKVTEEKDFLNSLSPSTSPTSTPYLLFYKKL
Chain of 3',5'-cyclic-AMP phosphodiesterase 4B (Homo sapiens) (Q07343 whole entry, looked up): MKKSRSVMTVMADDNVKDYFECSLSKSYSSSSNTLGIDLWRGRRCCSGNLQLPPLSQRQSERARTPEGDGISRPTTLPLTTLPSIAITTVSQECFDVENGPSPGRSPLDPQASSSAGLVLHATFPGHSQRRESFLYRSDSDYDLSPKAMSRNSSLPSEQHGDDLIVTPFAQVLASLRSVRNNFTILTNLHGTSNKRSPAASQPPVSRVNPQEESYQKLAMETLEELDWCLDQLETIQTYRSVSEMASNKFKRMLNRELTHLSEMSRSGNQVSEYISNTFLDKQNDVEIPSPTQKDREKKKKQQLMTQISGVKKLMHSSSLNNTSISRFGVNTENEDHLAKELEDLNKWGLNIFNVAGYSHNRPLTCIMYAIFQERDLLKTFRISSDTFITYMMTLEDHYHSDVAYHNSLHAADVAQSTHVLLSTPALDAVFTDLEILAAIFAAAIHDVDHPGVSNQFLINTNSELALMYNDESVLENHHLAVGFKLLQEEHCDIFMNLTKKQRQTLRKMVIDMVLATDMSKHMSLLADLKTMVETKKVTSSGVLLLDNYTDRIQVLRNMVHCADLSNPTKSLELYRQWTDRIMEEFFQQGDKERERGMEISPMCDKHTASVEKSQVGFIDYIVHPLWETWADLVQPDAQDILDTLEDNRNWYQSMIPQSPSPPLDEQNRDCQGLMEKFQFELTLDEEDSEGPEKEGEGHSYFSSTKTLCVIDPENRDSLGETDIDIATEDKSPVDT
Chain of Cytochrome P450 1A2 (Homo sapiens) (P05177 whole entry, looked up): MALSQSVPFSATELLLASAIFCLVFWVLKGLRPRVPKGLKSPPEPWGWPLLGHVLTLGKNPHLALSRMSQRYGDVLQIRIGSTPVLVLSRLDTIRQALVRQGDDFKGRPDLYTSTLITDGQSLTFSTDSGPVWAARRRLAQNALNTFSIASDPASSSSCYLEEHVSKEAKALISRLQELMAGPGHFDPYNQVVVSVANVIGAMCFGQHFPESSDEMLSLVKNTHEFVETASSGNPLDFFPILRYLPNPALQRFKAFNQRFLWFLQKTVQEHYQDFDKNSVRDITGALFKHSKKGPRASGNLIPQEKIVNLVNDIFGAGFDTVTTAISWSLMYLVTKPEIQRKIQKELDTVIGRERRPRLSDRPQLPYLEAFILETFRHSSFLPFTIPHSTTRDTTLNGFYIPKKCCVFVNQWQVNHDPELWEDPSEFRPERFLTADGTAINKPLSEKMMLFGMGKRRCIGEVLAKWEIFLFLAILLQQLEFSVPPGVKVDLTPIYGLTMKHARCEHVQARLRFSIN

In the case of `COc1ccc(CNc2ccnc(-c3ccoc3)n2)c(OC)c1`, the Potency in test [1] was greater than 11.4 µM; in test [4], greater than 46 µM; in [5], greater than 46 µM. Also, the activity change, negative = inhibition in [2] was 8.22%. Besides, the activity, negative = inhibition in [3] is 10.4%. The Potency entry in test [6], in [8], in test [9], in test [10] and in test [11] was “inactive” each time. In [7], the activation is 16.3%. In [12], the outcome was inactive.
Turning to `CCNc1ncc2nc(-c3ccc(Cl)cc3)c(=O)n(Cc3cccc(OC)c3)c2n1`, the Potency in [1] was greater than 11.4 µM; in [4] it was greater than 9.22 µM; in test [5], greater than 46 µM; in test [7] it was 0.316 µM (active). The Potency entry in test [13], in test [6], in test [14], in test [8], in [9] and in test [10] was “inactive” throughout. Further, the Potency result in [11] is “inactive”. Moreover, the outcome in [12] was inactive.
For `COc1ncc2nc(-c3cccs3)c(=O)n(Cc3cccs3)c2n1`, the Potency in [1] was greater than 11.4 µM; in test [4] it was greater than 9.22 µM; in test [5] it was greater than 46 µM. Also, the activity change, negative = inhibition in test [2] is 5.36%. Moreover, the activity, negative = inhibition in [3] was -1.88%. Further, the Potency result in test [6], in test [8], in test [9], in test [10] and in test [11] was “inactive” each time. The outcome in test [12] was inactive.
On to `CN1CCN(c2ncc3nc(-c4cn(C)c5ccccc45)c(=O)n(Cc4cccs4)c3n2)CC1`, for which the Potency in test [1] is greater than 11.4 µM; in test [4] it was greater than 9.22 µM; in test [5] it was greater than 46 µM; in test [7], 2.51 µM (active). The activity change, negative = inhibition in [2] is 3.65%. Besides, the Potency result in [14], in [8], in test [9], in test [10] and in test [11] was “inactive” each time. Besides, the result in [12] was inactive.
